Screens deposited in PubChem BioAssay by The Scripps Research Institute Molecular Screening Center.
GPR151 ag – activators of human GPR151, primary screen, cell-based, PathHunter beta-arrestin, luminescence; PathHunter beta-arrestin GPR151 cells; 650,000 compounds, 1% hits; activation, % at 11.2 µM; AID 1508602, 2020; G-protein coupled receptor 151 (Homo sapiens), Q8TDV0; in the data active = activation above about 4.9%;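 note: 0% = median of compound wells and 100% = cells with positive control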
FBW7 act – FBW7 E3 ligase activators, primary screen, biochemical, AlphaScreen, human. normalized activity (activation), % at 26.1 µM. AlphaScreen FBW7–phospho-cyclin E peptide binding, activator screen. 650,000 compounds, 0.13% hits; in the data active = normalized activity above about 1.9%;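 note: purified mutant Fbw7 with reduced substrate affinity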
Target sequence (Q969H0 whole entry, looked up): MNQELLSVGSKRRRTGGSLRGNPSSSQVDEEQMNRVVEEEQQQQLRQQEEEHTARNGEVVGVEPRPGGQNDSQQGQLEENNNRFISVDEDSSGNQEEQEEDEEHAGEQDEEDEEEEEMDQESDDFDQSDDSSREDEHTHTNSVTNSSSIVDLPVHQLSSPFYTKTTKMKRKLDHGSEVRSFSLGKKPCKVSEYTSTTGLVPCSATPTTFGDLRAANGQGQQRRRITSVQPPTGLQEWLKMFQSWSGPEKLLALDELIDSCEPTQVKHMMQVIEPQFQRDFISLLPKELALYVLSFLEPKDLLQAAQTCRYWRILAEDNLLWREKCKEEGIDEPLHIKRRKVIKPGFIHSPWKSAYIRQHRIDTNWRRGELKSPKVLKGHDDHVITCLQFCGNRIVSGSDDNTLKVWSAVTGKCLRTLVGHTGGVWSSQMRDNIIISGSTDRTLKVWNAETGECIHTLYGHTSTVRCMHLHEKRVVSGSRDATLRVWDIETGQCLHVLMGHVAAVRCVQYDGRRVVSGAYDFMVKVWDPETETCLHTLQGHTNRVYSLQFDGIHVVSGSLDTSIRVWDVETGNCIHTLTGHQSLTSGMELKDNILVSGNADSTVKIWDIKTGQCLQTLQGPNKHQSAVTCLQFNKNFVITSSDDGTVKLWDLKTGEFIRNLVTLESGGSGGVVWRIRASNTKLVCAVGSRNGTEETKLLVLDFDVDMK
TEAD-YAP block – TEAD-YAP interaction inhibition, primary screen, TEAD-YAP interaction inhibitor project, luminescence, HEK-TIYL cells; 640,000 compounds, 1.4% hits; AID 1259422, 2018; inhibition, % at 9.12 µM; TEAD-Gal4/YAP UAS-luciferase luminescence; in the data active = inhibition above about 32%;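 note: 0% = median of test compound wells and 100% = reference inhibitor wells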
MITF primary – MITF inhibitors, primary screen, biochemical, AlphaScreen, human. Microphthalmia-associated transcription factor (Homo sapiens), O75030. AlphaScreen MITF homodimerization, bead proximity signal. 650,000 compounds, 0.91% hits. inhibition, % at 2.6 µM. AID 1259374, 2018; in the data active = inhibition above about 50%;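 note: 0% = vehicle wells with protein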
GPR151 confirm – GPR151 activators, triplicate retest, confirmation, cell-based, PathHunter beta-arrestin, luminescence | shares compounds with GPR151 ag | activation, % at 11.2 µM | GPR151 PathHunter beta-arrestin cells, 90 min; % of EA-reagent control over plate median | 6,700 tested, under 10 active;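 active = mean percent activation across replicates above the confirmation screen cutoff of 4.91%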
GPR119 counter – GPR119 activators in beta-arrestin cells, counter-screen for GPR151 activator project, cell-based, PathHunter beta-arrestin, luminescence, triplicate. activation, % at 11.2 µM. shares compounds with GPR151 ag. 90 min; 0 = compound-well median, 100 = enzyme-acceptor control. 6,700 compounds, 0.3% hits;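 active = mean percent activation in the counterscreen above 29.09%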;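 note: counterscreen on off-target GPR119 to flag nonselective hits from the GPR151 activator screen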
An asterisk follows results filed as active; ! = not active in a repeat. This is a sample that favours compounds with a hit; in the whole collection about 3.5% have one here.

`Cc1ccc(Nc2nc(N3CCOCC3)nc3c2cnn3C)c(C)c1` gave GPR151 ag 5.4*, FBW7 act 0, TEAD-YAP block -2, MITF primary 2, GPR151 confirm 0 and GPR119 counter 4.
For COc1cccc(-n2c(CN3CCSCC3)n[nH]c2=S)c1 the results were GPR151 ag 4, FBW7 act 0, TEAD-YAP block -2 and MITF primary 38.
CC1=C(C(=O)Nc2ccccc2)C(c2ccccc2)NC(=S)N1C (centres undefined) was read as GPR151 ag 0, FBW7 act 1, TEAD-YAP block -1 and MITF primary 5.
`COc1ccc2nc3sc(C(=O)Nc4cccc(C(C)=O)c4)c(N)c3cc2c1` gave GPR151 ag 5.3*, FBW7 act 0, TEAD-YAP block -75, MITF primary -11, GPR151 confirm 0 and GPR119 counter 23.
`O=C(Nc1ccc2[nH]ncc2c1)[C@@H]1CCCN1C(=O)C(O)c1ccc(Cl)cc1` (some centres undefined) gave GPR151 ag 5.2*!, FBW7 act 0, TEAD-YAP block 0, MITF primary 10, GPR151 confirm 0 and GPR119 counter 5.
Screening O=C(c1cn(-c2ccccc2)nc1-c1cccs1)N1CCOCC1 returned GPR151 ag 1, FBW7 act 0, TEAD-YAP block -15 and MITF primary -16.
`C=CCN1C(=O)/C(=c2\sc3nc(-c4ccccc4OC)nn3c2=O)c2ccccc21` gave GPR151 ag -1, FBW7 act 0, TEAD-YAP block -9 and MITF primary 6.
`Fc1ccc(N=c2oc3ccc4ccccc4c3cc2-c2nc3ccccc3[nH]2)cc1` gave GPR151 ag -1, FBW7 act 0, TEAD-YAP block -1 and MITF primary 3.
For C/C(=N\NC(=O)c1ccc(C(=O)N/N=C(\C)c2ccc(F)cc2)cc1)c1ccc(F)cc1 the results were GPR151 ag 1, FBW7 act 0, TEAD-YAP block -3 and MITF primary 7.
For NC(=O)C1(N2CCCCC2)CCN(C(=O)NC2CCCCC2)CC1 the results were GPR151 ag 5.4*, FBW7 act 0, TEAD-YAP block 5, MITF primary 10, GPR151 confirm 0 and GPR119 counter 6.
For Cc1nnc2n1Nc1nc3ccccc3nc1S2 the results were GPR151 ag -2, FBW7 act 0, TEAD-YAP block -11 and MITF primary -14.
`O=C(CCOc1ccccc1)Nc1ccnn1C1CCN(C(=O)CCc2ccccc2)CC1` gave GPR151 ag 5.7*, FBW7 act 0, TEAD-YAP block -6, MITF primary 1, GPR151 confirm 0 and GPR119 counter 5.
Screening Cc1ccc(Nc2nc3nonc3n3nnnc23)cc1C returned GPR151 ag -1, FBW7 act 0, TEAD-YAP block -8 and MITF primary 16.
Screening CCOC(=O)C(=O)Nc1ccc2nc3n(c(=O)c2c1)CCCCC3 returned GPR151 ag 5.4*, FBW7 act 0, TEAD-YAP block 2, MITF primary -22, GPR151 confirm 0 and GPR119 counter -6.
For CCN=Cc1c(O)n(-c2c(C)cc(C)cc2C)c(=O)[nH]c1=O the results were GPR151 ag 0, FBW7 act 0, TEAD-YAP block -6 and MITF primary -5.
CCOc1ccc2nc(Nc3nccc(C)n3)nc(C)c2c1 was read as GPR151 ag 9.0*, FBW7 act 0, TEAD-YAP block -23, MITF primary 1, GPR151 confirm 0 and GPR119 counter 5.
Cc1ccccc1CN(C)CCc1ccccn1 was read as GPR151 ag 1, FBW7 act 0, TEAD-YAP block -10 and MITF primary 4.
